From PubChem BioAssay (Tox21)
Records with an inconclusive call do not appear. A call without a number means that no potency is given here. The source made the active and inactive calls. Calls follow the shape of the dose curve; as a rule, active = well fitted cell-killing curve with a large enough effect in the repeat runs; inconclusive = weak or mixed curves, or effect the other way; inactive = flat fitted curve, though single readings scatter.

test: qHTS assay to identify small molecule antagonists of the constitutive androstane receptor (CAR) signaling pathway - cell viability counter screen (AID 1224837); conditions: HepG2-CYP2B6-hCAR viability, CellTiter-Fluor, 23 h, co-treated with 50 nM CITCO; series mostly up to 92.4 µM; also: nearly all actives have a fitted effect of over 45% in size
Procedure, shortened: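 In quantitative HTS format, compounds at 15 concentrations were applied to HepG2 cells double-transfected with hCAR and CYP2B6-2.2kb under 50 nM CITCO stimulation; live-cell protease activity was read after 23 hr via CellTiter-Fluor.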

Structure (SMILES) | Potency
O=P(OC(CCl)CCl)(OC(CCl)CCl)OC(CCl)CCl | inactive
CC1=CCC2CC1C2(C)C (stereo not drawn) | inactive
O=S1(=O)CC=CC1 | inactive
FC(F)(F)c1ccc(Cl)c(Cl)c1 | inactive
Nc1ccccc1[N+](=O)[O-] | inactive
CC(C)CC(=O)CC(C)C | inactive
CC(c1cc2ccccc2s1)N(O)C(N)=O (stereo not drawn) | inactive
c1c[nH]cn1 | inactive
CC(C)(C)[C@@H](O)[C@@H](Cc1ccc(Cl)cc1)n1cncn1 | inactive
OCCOCCN1CCN(C2=Nc3ccccc3Sc3ccccc32)CC1 | inactive
CC(O)COCC(C)O (stereo not drawn) | inactive
c1ccc2scnc2c1 | inactive
Cc1ccc2oc(=O)ccc2c1 | inactive
CCc1cccc(C)c1N | inactive
CCCCC(CC)COC(=O)CS (stereo not drawn) | inactive
c1ccc(OCCOc2ccccc2)cc1 | inactive
CCCCCCCCCCCCCCCO | inactive
O=C(O)c1ccc2c(c1)C(=O)OC2=O | inactive
COc1cc(Cc2cnc(N)nc2N)cc(OC)c1OC | inactive
COc1ccc(Nc2ccccc2)c(C)c1 | inactive
O=C(O)c1cc(C(=O)O)cc(S(=O)(=O)O)c1 | inactive
CCCCCCCCCC | inactive
CC(=O)CC(=O)Nc1ccccc1 | inactive
Cc1cnc(C(=O)NCCc2ccc(S(=O)(=O)NC(=O)NC3CCCCC3)cc2)cn1 | inactive
Cc1cc(C)c(C)cc1C | inactive
C[C@H]1C[C@@H]2[C@H]([C@@H](O)C[C@@]3(C)[C@H]2CC[C@]3(O)C(=O)CO)[C@@]2(C)C=CC(=O)C=C12 | inactive
CCCCCCCCCCCCCCO | inactive
CCCSc1ccc2nc(NC(=O)OC)[nH]c2c1 | inactive
